# Measured values reported in PubChem BioAssay (NCI).
# This is part of a sample that, as a whole, favours compounds with a hit. Of some 83,000 tested, about 20% had one in any assay.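 Assay: single dose, 48 h. Readout: percent growth (0 = no net growth; negative = cell death). Active: <10.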 Active and inactive are the calls of the source.
# Test system: HL-60(TB) leukemia
# Experiment: NCI-60 one-dose screen, 48 h (100 = growth as untreated, 0 = no growth, -100 = all killed)
# Details: 10 µM unless noted
row,SMILES,growth
1,CC1CN(/N=C/c2ccc([N+](=O)[O-])o2)C(=N)O1 (stereo not given),99.8% (inactive)
2,Clc1c(Cl)[n+](Cc2ccc3ccccc3c2)cn1Cc1ccc2ccccc2c1,-54.7% (active)
3,CC1=C(CCC(C)NCc2ccc(OCCCN3CCCCC3)cc2)C(C)(C)CCC1 (stereo not given),-68.7% (active)
4,CCOC(=O)/C(C#N)=C(/CC)OCC,95% (inactive)
5,O=S(=O)(Cc1ccccc1)c1nc2ccccc2s1,16.9% (inactive)
6,CC(O)CN(CC(C)O)c1ccc2c(c1)Cc1cc([N+](=O)[O-])ccc1-2 (stereo not given),74.5% (inactive)
7,CC1(C)CC(=O)c2c(ccc(C(=O)C[C@H](N)CO)c2N)O1,44.8% (inactive)
8,CCCCCCCCCc1cc(CN2CCCCC2)c(O)c(CN2CCCCC2)c1,60.7% (inactive)
9,C=C(C)[C@@H]1CC[C@]2(COC(=O)c3cccnc3)CC[C@]3(C)[C@H](CC[C@@H]4[C@@]5(C)CCCN(C(=O)c6cccnc6)C(C)(C)[C@@H]5CC[C@]43C)[C@@H]12,11.6% (inactive)
10,COc1cc(-c2nc3c(ncc4ccc(=O)n(-c5ccccc5)c43)s2)cc(OC)c1OC,94.1% (inactive)
11,COc1ccc(/C=N/NC(=O)COCC(=O)N/N=C/c2ccc(OC)cc2)cc1,102% (inactive)
12,O=c1ccn(C2CC=C(CO)O2)c(=O)[nH]1 (stereo not given),91.9% (inactive)
13,Oc1cc(O)c2c(=S)cc(-c3ccc(Cl)cc3)oc2c1,37.6% (inactive)
14,CCCCNc1cc(C(=O)O)cc(S(N)(=O)=O)c1Oc1ccccc1,107% (inactive)
15,CC(Br)C(O)c1cc2c(cc1Br)OCO2 (stereo not given),105% (inactive)
16,O=C(CN1C(=O)S/C(=C\C(Cl)=C\c2ccccc2)C1=O)NC1CCS(=O)(=O)C1 (stereo not given),18.6% (inactive)
17,COc1cc2c(cc1OC)CC[N+](CCC[N+](C)(C)C)=C2,90.1% (inactive)
18,CCCC/C=C/[C@@H]1C[C@H]1CCO,111% (inactive)
19,COc1c(O)c(O)cc2c3c(oc12)CC(c1ccc2c(c1)OCO2)CC3=O (stereo not given),61.1% (inactive)
20,O=C(NC(=S)Nc1ccccn1)c1ccccc1,95.8% (inactive)

row,SMILES,growth
1,CSCCC1NC(=O)C(C(C)=Nc2ccccc2)=C1O (stereo not given),117% (inactive)
2,CCc1cc2c(cc1N1CCC(N3CCOCC3)CC1)C(C)(C)c1[nH]c3cc(C#N)ccc3c1C2=O,-6.15% (active)
3,CCCCCCCCCCCCCCCC(=O)OCC1OC(n2cnc3c(=S)nc(N)[nH]c32)C(OC(=O)CCCCCCCCCCCCCCC)C1OC(=O)CCCCCCCCCCCCCCC (stereo not given),86% (inactive)
4,O=C(/C=C/c1ccccn1)c1ccc(OCc2nnc(-c3ccc(Cl)cc3)o2)cc1,43% (inactive)
5,O=[N+]([O-])c1ccc(Oc2cc(Cl)c(Cl)cc2Cl)c(C(F)(F)F)c1,104% (inactive)
6,C=C(C)[C@@H]1CC[C@]2(C(=O)O)CC[C@]3(C)[C@H](CC[C@@H]4[C@@]5(C)C[C@@H](CC#Cc6ccc(C(F)(F)F)cc6)[C@H](O)C(C)(C)[C@@H]5CC[C@]43C)[C@@H]12,7.01% (active)
7,C=C1SC(=Nc2c(C)cccc2C)N(c2nc(Cl)nc(Cl)n2)C12CCCCC2,100% (inactive)
8,COc1cc2c(/C=C3/C(=O)Nc4ccc(O)cc43)c(Cl)n(Cc3cc(OC)c(OC)c(OC)c3)c2cc1C,-33.7% (active)
9,CCN1CCN(C(=O)[C@]23CC[C@@H](C)[C@H](C)[C@@H]2C2=CC[C@@H]4[C@@]5(C)C/C(=C/c6ccncc6)C(=O)C(C)(C)[C@@H]5CC[C@@]4(C)[C@]2(C)CC3)CC1,-33.1% (active)
10,COc1ccc(CNc2c3ccccc3nc3ccccc23)cc1F,12.9% (inactive)
11,Cc1ccc2nc(-c3ccc(N=Cc4ccccc4O)cc3)sc2c1,77.7% (inactive)
12,FC(F)(F)c1ccc(-c2cnc(Cl)nc2NC2CCCCCC2)cc1,-6.33% (active)
13,Cc1ccc([N+](=O)[O-])cc1Br,80.6% (inactive)
14,CC1c2ccccc2N(S(=O)(=O)c2ccccc2)C1C (stereo not given),67.6% (inactive)
15,Cc1cc(C)c2c(c1)N(C)c1ncnc(-n3c(C)nc4cc(C)ccc43)c1CC2C (stereo not given),1.64% (active)
16,Clc1nc(Cl)c2ncn(CC3(Cn4cnc5c(Cl)nc(Cl)nc54)COC3)c2n1,-75.5% (active)
17,Cc1ccc(Nc2cc(Cl)c([N+](=O)[O-])cc2[N+](=O)[O-])cc1,6.39% (active)
18,C=CCN1C(=O)c2ccccc2C1=O,101% (inactive)
19,Cc1ccc(C(=O)Nc2ccc(CN3CCN(C)CC3)c(C(F)(F)F)c2)cc1C#Cc1cnc(N)c2ccccc12,-37.9% (active)
20,COc1cc(OC)c(/C=C/C(=O)c2c(O)cc(OC)c(C3CCN(C)CC3)c2OC)c(OC)c1,-35.6% (active)
